Laboratory results published in ChEMBL document CHEMBL1961873, “Compounds: GSK PKIS; Assays: Nanosyn kinase panel” (2012).

Columns and labels:
[1] = target: Protein kinase C gamma type (Homo sapiens) (UniProt P05129); conditions: at 1 µM;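 note: each value is an averaged percent inhibition of the enzyme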
[2] = target: T1, Protein kinase C iota type (Homo sapiens) (UniProt P41743); conditions: at 0.1 µM
T1 sequence (whole entry): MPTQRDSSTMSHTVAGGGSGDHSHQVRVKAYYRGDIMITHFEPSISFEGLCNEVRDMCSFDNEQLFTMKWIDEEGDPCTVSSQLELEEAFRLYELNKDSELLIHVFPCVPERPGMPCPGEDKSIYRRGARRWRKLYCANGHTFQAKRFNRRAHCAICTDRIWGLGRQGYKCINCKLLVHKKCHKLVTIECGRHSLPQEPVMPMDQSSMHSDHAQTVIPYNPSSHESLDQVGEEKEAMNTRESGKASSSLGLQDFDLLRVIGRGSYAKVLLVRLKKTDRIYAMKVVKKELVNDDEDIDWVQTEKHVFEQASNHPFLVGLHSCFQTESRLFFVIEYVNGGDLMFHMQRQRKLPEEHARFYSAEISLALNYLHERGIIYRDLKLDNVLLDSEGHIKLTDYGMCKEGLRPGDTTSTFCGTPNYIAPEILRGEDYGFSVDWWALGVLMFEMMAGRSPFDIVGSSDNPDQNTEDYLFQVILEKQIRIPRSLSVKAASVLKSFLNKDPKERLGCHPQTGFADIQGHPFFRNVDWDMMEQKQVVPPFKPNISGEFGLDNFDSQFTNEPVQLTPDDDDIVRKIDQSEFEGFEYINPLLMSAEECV

[3] = target: T1, Protein kinase C iota type (Homo sapiens); conditions: at 1 µM
[4] = target: Protein kinase C theta type (Homo sapiens) (UniProt Q04759); conditions: at 0.1 µM
[5] = target: Protein kinase C theta type (Homo sapiens) (UniProt Q04759); conditions: at 1 µM
[6] = target: Protein kinase C beta type (Homo sapiens) (UniProt P05771); conditions: at 0.1 µM
[7] = target: Protein kinase C beta type (Homo sapiens) (UniProt P05771); conditions: at 1 µM
[8] = target: T2, Serine/threonine-protein kinase D1 (Homo sapiens) (UniProt Q15139); conditions: at 0.1 µM
T2 sequence (whole entry): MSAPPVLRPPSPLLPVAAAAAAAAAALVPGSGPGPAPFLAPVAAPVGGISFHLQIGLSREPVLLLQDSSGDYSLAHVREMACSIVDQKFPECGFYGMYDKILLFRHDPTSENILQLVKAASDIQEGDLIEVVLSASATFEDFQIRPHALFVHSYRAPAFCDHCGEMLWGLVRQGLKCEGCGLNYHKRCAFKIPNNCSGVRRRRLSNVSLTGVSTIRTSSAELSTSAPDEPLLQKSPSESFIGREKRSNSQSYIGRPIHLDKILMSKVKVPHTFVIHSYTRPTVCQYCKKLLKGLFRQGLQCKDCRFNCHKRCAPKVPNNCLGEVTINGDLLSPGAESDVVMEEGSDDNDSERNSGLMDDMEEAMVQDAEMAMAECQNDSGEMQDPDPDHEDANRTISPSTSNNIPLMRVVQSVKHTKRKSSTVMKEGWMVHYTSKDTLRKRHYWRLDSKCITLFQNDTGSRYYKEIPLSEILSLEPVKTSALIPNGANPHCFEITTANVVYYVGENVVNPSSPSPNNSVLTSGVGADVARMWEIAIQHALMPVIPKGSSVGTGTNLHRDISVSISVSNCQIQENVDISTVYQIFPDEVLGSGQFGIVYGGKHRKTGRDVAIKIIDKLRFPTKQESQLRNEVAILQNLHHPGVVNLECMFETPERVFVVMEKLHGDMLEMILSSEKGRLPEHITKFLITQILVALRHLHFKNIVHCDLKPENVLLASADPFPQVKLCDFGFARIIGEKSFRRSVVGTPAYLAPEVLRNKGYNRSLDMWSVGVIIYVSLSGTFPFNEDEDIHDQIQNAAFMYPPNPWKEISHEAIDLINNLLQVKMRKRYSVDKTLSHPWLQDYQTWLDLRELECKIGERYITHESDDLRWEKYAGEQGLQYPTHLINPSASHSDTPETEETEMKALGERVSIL

[9] = target: T2, Serine/threonine-protein kinase D1 (Homo sapiens); conditions: at 1 µM
[10] = target: T3, Serine/threonine-protein kinase D2 (Homo sapiens) (UniProt Q9BZL6); conditions: at 0.1 µM
T3 sequence (whole entry): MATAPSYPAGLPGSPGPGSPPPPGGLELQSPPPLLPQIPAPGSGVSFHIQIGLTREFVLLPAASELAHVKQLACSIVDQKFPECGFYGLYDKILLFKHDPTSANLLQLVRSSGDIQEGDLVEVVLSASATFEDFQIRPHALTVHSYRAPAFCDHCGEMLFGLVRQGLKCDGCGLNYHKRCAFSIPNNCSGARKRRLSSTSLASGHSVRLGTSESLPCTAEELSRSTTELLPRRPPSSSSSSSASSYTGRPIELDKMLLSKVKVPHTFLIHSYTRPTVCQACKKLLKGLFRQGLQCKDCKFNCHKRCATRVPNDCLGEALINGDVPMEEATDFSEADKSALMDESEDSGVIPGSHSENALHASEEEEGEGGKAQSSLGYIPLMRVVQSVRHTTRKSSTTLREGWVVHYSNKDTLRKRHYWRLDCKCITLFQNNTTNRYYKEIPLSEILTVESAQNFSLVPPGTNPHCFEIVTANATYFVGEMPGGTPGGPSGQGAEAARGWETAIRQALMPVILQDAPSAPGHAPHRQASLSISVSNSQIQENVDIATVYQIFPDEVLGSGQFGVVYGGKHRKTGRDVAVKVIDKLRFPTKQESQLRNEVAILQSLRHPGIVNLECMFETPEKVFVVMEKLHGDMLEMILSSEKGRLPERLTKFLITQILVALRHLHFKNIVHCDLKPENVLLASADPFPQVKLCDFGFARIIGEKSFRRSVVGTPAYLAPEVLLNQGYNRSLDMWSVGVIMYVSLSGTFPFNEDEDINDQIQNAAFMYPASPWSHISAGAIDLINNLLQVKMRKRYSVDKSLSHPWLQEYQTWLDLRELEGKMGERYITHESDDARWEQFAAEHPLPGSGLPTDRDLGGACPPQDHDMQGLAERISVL

[11] = target: T3, Serine/threonine-protein kinase D2 (Homo sapiens); conditions: at 1 µM
[12] = target: T4, Serine/threonine-protein kinase D3 (Homo sapiens) (UniProt O94806); conditions: at 0.1 µM
T4 sequence (whole entry): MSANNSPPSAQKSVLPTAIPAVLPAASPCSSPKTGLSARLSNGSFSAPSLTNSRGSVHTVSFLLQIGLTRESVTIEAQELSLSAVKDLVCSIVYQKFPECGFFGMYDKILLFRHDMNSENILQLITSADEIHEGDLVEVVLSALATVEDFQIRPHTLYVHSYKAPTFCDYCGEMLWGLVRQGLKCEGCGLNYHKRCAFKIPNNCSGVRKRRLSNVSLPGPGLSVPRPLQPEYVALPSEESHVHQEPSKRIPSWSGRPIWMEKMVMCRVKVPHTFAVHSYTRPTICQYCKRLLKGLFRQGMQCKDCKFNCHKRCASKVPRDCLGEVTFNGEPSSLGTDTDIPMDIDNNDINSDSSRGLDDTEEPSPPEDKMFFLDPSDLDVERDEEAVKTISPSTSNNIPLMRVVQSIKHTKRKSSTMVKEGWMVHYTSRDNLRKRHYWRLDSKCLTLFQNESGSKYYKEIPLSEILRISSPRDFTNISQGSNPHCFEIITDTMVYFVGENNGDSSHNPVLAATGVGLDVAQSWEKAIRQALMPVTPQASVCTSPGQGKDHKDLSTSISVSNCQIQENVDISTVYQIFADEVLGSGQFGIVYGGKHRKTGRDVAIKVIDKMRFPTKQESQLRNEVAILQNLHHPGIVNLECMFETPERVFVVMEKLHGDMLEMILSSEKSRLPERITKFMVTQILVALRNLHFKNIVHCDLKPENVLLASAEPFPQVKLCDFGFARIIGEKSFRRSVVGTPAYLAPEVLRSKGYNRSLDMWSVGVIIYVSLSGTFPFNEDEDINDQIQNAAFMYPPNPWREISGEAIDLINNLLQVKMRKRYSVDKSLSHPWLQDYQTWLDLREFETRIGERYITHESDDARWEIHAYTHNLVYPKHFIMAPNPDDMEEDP

[13] = target: T4, Serine/threonine-protein kinase D3 (Homo sapiens); conditions: at 1 µM
[14] = target: T5, cGMP-dependent protein kinase 1 (Homo sapiens) (UniProt Q13976); conditions: at 0.1 µM
T5 sequence (whole entry): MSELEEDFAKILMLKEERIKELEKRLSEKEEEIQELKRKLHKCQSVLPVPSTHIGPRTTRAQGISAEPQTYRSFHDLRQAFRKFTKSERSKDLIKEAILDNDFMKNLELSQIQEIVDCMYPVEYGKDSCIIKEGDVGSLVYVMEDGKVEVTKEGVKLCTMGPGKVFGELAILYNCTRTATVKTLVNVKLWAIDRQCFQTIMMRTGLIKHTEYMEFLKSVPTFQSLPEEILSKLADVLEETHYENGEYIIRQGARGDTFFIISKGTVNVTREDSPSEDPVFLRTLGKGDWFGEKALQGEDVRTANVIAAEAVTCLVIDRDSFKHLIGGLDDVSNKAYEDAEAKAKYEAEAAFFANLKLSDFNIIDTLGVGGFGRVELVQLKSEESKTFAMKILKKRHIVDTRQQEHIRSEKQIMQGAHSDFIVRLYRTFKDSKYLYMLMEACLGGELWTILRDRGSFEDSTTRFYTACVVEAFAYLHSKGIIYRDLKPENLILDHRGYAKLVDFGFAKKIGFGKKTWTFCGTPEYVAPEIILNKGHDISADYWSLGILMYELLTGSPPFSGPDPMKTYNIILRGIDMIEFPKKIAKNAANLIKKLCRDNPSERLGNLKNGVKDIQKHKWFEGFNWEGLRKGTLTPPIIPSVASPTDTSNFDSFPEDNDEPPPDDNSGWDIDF

[15] = target: T5, cGMP-dependent protein kinase 1 (Homo sapiens); conditions: at 1 µM
[16] = target: T6, cGMP-dependent protein kinase 2 (Homo sapiens) (UniProt Q13237); conditions: at 0.1 µM
T6 sequence (whole entry): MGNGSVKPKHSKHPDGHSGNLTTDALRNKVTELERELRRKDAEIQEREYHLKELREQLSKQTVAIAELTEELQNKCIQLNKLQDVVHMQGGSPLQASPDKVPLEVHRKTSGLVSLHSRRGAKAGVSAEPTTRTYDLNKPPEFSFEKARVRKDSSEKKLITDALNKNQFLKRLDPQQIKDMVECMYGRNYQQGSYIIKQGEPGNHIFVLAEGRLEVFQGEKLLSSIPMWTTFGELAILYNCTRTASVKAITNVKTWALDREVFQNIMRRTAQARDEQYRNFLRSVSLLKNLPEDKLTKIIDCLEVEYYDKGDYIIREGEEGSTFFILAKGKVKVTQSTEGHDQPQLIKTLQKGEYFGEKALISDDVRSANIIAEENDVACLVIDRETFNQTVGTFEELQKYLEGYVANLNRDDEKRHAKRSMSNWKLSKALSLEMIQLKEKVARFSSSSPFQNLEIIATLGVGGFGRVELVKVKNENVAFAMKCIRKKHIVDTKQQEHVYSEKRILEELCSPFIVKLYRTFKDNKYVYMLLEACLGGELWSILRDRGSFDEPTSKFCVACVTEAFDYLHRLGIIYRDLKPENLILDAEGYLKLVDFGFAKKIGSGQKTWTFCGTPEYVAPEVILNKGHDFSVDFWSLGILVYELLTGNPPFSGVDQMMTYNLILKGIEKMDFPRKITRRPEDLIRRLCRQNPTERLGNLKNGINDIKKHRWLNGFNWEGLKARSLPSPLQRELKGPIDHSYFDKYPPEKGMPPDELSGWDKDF

[17] = target: T6, cGMP-dependent protein kinase 2 (Homo sapiens); conditions: at 1 µM
[18] = target: T7, cAMP-dependent protein kinase catalytic subunit PRKX (Homo sapiens) (UniProt P51817); conditions: at 0.1 µM
T7 sequence (whole entry): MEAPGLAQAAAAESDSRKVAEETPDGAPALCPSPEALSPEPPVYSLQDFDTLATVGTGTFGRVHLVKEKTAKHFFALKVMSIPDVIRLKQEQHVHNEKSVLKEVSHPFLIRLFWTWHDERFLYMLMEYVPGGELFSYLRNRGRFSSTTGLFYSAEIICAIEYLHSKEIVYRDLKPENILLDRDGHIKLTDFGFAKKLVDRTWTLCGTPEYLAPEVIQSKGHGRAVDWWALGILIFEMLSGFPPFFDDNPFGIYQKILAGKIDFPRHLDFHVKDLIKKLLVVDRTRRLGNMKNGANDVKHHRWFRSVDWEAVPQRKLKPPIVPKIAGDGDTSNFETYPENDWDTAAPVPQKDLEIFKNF

[19] = target: T7, cAMP-dependent protein kinase catalytic subunit PRKX (Homo sapiens); conditions: at 1 µM
[20] = target: Rho-associated protein kinase 1 (Homo sapiens) (UniProt Q13464); conditions: at 0.1 µM;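 note: values are mean percent inhibition of ROCK1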
Rho-associated protein kinase 1 (Homo sapiens), sequence (Q13464 2-1354 limits assumed): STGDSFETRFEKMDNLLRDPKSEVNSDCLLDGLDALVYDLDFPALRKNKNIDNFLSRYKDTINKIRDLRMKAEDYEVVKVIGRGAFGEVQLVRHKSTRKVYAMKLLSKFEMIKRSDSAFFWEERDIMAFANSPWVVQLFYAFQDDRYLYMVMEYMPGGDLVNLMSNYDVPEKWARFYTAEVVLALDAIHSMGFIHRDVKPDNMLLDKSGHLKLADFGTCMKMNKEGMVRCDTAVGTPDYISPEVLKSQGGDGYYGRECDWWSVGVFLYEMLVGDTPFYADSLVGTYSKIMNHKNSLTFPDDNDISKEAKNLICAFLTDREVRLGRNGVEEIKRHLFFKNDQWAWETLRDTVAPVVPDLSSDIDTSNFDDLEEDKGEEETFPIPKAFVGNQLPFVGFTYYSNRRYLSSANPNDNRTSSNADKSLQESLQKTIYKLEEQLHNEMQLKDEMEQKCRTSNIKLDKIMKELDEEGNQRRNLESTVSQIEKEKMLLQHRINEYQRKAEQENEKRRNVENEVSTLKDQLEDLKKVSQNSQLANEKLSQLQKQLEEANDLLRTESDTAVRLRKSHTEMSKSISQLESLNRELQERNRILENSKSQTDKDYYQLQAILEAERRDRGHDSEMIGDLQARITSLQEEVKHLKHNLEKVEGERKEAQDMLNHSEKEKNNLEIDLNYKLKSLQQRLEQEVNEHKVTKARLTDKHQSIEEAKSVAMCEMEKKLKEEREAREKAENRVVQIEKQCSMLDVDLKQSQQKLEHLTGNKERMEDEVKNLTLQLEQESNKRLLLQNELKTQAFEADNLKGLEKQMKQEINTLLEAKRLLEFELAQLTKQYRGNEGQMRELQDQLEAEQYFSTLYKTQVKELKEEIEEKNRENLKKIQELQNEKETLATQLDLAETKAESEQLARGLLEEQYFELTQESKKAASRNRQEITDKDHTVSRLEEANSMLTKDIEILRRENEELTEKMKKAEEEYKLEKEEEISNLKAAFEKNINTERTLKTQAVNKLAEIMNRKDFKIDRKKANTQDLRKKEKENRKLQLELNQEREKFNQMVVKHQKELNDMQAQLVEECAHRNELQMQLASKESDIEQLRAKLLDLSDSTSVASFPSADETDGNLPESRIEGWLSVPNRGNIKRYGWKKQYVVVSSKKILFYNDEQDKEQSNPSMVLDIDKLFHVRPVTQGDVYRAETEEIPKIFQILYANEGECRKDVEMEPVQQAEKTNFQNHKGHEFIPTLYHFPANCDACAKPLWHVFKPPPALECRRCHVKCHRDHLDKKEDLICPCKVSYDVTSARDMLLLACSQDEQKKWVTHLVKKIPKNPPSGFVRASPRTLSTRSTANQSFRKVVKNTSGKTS

Protein kinase C theta type (Homo sapiens), sequence (Q04759 whole entry, looked up): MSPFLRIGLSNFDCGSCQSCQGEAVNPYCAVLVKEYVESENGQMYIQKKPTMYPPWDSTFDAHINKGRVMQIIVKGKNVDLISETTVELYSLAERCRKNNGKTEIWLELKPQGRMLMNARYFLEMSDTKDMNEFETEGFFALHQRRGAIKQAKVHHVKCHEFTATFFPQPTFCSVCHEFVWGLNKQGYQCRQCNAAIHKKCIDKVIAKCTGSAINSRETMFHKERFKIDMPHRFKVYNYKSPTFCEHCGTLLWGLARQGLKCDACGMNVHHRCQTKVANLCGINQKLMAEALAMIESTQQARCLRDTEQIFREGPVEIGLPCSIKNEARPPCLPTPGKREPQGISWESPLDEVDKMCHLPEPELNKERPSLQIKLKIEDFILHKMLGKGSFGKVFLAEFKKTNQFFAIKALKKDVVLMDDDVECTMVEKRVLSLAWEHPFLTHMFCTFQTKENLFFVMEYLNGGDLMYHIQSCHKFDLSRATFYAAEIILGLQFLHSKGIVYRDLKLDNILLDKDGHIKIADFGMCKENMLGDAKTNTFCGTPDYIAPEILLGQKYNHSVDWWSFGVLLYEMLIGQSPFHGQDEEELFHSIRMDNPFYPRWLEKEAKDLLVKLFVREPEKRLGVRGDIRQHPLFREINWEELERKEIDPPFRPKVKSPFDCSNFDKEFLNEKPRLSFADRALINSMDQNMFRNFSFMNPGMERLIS
Protein kinase C beta type (Homo sapiens), sequence (P05771 2-671 limits assumed): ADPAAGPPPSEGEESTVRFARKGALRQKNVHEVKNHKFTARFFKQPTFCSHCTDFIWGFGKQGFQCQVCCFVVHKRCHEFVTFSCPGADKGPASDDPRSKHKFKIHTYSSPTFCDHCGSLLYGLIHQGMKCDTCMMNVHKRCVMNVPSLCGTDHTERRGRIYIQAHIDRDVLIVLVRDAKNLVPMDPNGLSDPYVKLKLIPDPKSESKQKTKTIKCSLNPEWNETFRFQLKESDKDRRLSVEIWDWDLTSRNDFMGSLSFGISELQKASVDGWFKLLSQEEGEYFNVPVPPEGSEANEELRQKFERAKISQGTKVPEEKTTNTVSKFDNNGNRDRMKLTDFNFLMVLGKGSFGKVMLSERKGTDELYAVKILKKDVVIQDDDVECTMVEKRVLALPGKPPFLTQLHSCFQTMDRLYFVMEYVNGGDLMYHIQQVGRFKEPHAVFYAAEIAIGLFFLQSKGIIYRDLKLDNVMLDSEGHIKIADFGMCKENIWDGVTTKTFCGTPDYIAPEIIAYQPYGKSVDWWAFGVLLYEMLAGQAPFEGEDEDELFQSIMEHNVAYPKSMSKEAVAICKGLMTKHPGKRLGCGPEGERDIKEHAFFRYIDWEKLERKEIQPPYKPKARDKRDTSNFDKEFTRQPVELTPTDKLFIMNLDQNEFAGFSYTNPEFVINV

Structure (SMILES) | inhibition [1] | inhibition [2] | inhibition [3] | inhibition [4] | inhibition [5] | inhibition [6] | inhibition [7] | inhibition [8] | inhibition [9] | inhibition [10] | inhibition [11] | inhibition [12] | inhibition [13] | inhibition [14] | inhibition [15] | inhibition [16] | inhibition [17] | inhibition [18] | inhibition [19] | inhibition [20]
Cc1ccc(NC(=O)c2ccoc2)cc1-c1ccc(C(=O)NCC2CC2)cc1 | -0.41% | 1.53% | -0.02% | 0.79% | 0.76% | -0.21% | 0.92% | 3.2% | 2.32% | 2.39% | 3.55% | 2.92% | 2.95% | 0.89% | 1.09% | 1.21% | 1.02% | 1.5% | 0.55% | 0%
NCc1ccc(-n2c(-c3nonc3N)nc3cnccc32)cc1 | 42.1% | 4.36% | 27.5% | 17.2% | 59.4% | 7.63% | 37.7% | 8.16% | 41% | 8.58% | 41.3% | 8.56% | 40% | 6.05% | 26.6% | 16% | 60.2% | 5.92% | 29.4% | 80.6%
Cc1ccc(C(=O)NC2CCC2)cc1-c1ccc(C(=O)NCC2CC2)cc1 | 0.94% | 2.17% | 2.33% | 0.68% | -0.42% | 0.24% | 0.53% | 2.65% | 3.61% | 2.36% | 2.79% | 2.86% | 2.6% | 3.87% | 3.84% | 1.07% | 3.54% | 1.55% | -0.61% | 1.21%
